Consider 27 compounds from PubChem BioAssay AID651815 (National Center for Advancing Translational Sciences (NCATS), 2012).

In all, about 2,100 compounds went through this assay and about 1,100 (52%) were called active. About 29% were inconclusive and are not listed. Calls follow the shape of the dose curve; as a rule, active = well fitted inhibition curve with a large enough effect; inconclusive = small, poorly fitted or top-dose-only effect; inactive = no such curve, though single readings can be large or run the other way. The set was probably picked from earlier hits. This is one part of the list.
Potency is read from the fitted curve at half-maximal effect.

Sequence of DNA dC->dU-editing enzyme APOBEC-3F (Homo sapiens) (Q8IUX4 whole entry, looked up): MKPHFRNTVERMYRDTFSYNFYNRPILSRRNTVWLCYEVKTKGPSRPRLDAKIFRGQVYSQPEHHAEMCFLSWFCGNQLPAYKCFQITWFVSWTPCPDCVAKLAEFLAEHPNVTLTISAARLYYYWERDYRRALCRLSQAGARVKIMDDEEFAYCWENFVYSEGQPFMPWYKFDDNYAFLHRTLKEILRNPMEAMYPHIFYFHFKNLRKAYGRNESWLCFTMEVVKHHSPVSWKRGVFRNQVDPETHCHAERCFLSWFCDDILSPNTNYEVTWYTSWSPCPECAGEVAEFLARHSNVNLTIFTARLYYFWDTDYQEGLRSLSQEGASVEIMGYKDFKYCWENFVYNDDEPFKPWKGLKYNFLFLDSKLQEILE

This test has as its target DNA dC->dU-editing enzyme APOBEC-3F (Homo sapiens) (UniProt Q8IUX4). The test can be described thus: qHTS for inhibitors of Vif-A3F interactions: Cherry picks counterscreen. Also: nearly all actives have a fitted effect of over 65% in size. Conditions: HeLa A3F-eYFP/Vif cells, eYFP fluorescence, 24 h; series mostly up to 46.1 µM. In outline: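 Rescue of Vif-driven A3F-eYFP degradation read as cellular eYFP fluorescence after 24 h compound exposure (several concentrations) in stable HeLa cells; MG132 (2 mM stock) as positive control.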
(In general: Quantitative high-throughput screening tests each substance at several concentrations.)
For `CC1Sc2ccc(C(=O)NCc3ccccn3)cc2NC1=O` (configuration not stated), the Potency entry is “inactive”.
Next, `ClCC1NCC(c2ccccc2Cl)c2c1[nH]c1ccccc21` (configuration not stated): “inactive”.
With `COc1ccc(NC(=O)/C(C#N)=C\C=C\c2ccco2)cc1`, the Potency is 7.04 µM (active).
With `CC(CC(=O)Nc1ccc2c(c1)c(=O)n(C)n2-c1ccccc1)c1ccccc1` (configuration not stated), the Potency was 2.23 µM (active).
Take `Cc1ccc2c(c1C)NC(=O)CC(c1ccccc1O)=N2`: the Potency entry was “inactive”.
`CCN(CC)c1ccc2cc(-c3nc(-c4cccs4)no3)c(=O)oc2c1`: the Potency is 0.291 µM (active).
Next, `COc1c(-c2ccc(O)c(O)c2)oc2cc(O)cc(O)c2c1=O`: 12.5 µM (active); `Cn1cccc1/C=C1\SC(=Nc2cccc(O)c2)NC1=O`: 17.7 µM (active); `Cc1cc(N/N=C/c2ccc(O)cc2O)nc(-n2nc(C)cc2C)n1`: “inactive”.
As for `c1cc(SC2CCCCC2)cc(-c2nc3cnccn3c2NC2CCCCC2)c1`, the Potency entry is “inactive”.
Turning to `CCOc1cc(C#N)c(NC(=O)c2cccnc2)cc1OCC`, the Potency is 3.53 µM (active).
For the compound `CCSc1nccc(-c2nn(-c3ccc(C)cc3)ccc2=O)n1`, the Potency was 7.04 µM (active).
Consider `CCOC(=O)/C=c1\s/c(=C\c2ccccc2C)c(=O)n1CC(=O)NCc1ccc2c(c1)OCO2`, for which the Potency was 14 µM (active).
With `Cc1ccc(Cl)cc1NC(=O)Nc1cn(CC(C)C)c(=O)c2ccccc12`, the Potency result is “inactive”.
Next, `COC(=O)c1ccc(NC(=O)CC2Nc3cc(C)c(C)cc3NC2=O)cc1` (configuration not stated): 9.2 µM (active).
`COc1cccc(CNCCSc2nnnn2C)c1OCc1ccc(F)cc1`: the Potency result is “inactive”.
As for `COc1ccc(-c2cnc3c(c2)CCC3(C#N)C#N)cc1`, the Potency was 14 µM (active).
For the compound `O=[N+]([O-])c1cc(Cl)c2cccnc2c1O`, the Potency entry was “inactive”.
Next, `COc1cc(OC)c(/C=C/c2ccnc3ccccc23)c(OC)c1`: 5.8 µM (active).
The value for `Cc1cccc2cc3c(N)c(C(=O)N4CCc5ccccc54)sc3nc12` was 6.51 µM (active); that for `Cc1cc(C)nc(Nc2nc(C(N)Cc3ccccc3)cs2)n1` (configuration not stated) was 14 µM (active); that for `COc1cc(-c2noc(C)c2/C=C/c2ccc(OC(C)=O)cc2)cc(OC)c1OC` was 0.627 µM (active).
Next, `O=C1N/C(=N\N=C\c2ccco2)SC1Cc1ccccc1[N+](=O)[O-]` (configuration not stated): “inactive”.
As to `C/C(CCc1ccc2c(c1)OCO2)=N\NC(=S)NC(C)C`, the Potency entry was “inactive”.
For the compound `O=C(COC(=O)c1ccc(NS(=O)(=O)c2cccs2)cc1O)NCc1ccccc1`, the Potency was 4.44 µM (active).
For `Cc1c(N=C2N=C(NC(=O)c3cccs3)c3ccccc32)c(=O)n(-c2ccccc2)n1C`, the Potency was 14 µM (active).
Consider `COc1cc(C(=O)OCC(=O)Nc2ccc(N3CCOCC3)cc2)ccc1OCC(C)C`, for which the Potency result is “inactive”.
